Screens: PubChem BioAssay, several laboratories
PKA kinase inh – PKA (human) kinase inhibition | PKA Kemptide phosphorylation, Kinase-Glo ATP luminescence | P17612 | hit rate 0.1% among 65,000 | AID 524 | inhibition, % at 6 µM;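 active = inhibition above the screen-wide mean inhibition plus 3 SD, cut at about 21% in these data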
ROCK2 inh – blocks human Rho kinase 2 activity; hit rate 0.35% among 60,000; inhibition, % at 6 µM; purified ROCK2, Kinase-Glo ATP depletion luminescence; O75116;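 active = inhibition above the screen-wide mean inhibition plus 3 SD, cut at about 18% in these data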;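 also: plate controls were DMSO wells for no effect and Y-27632 control wells after no-enzyme background subtraction for full effect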
hDAT+cocaine – changed human dopamine transporter uptake under cocaine IC80 | LLC-PK1 hDAT cells, [14C]-dopamine uptake with cocaine IC80; actives deviate in either direction | hit rate 1.3% among 110,000 | AID 449768 | B-score at 10 µM;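 active = Z score or B-score, a plate-position-corrected score, falls beyond the plate's 99.7% confidence bounds, in either direction; inactive = both scores lie inside the 99.7% bounds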;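 also: scored against the spread of the other compound wells on the same plate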
JNK3 blocker – blocks human JNK3 kinase activity; P53779; purified JNK3 kinase activity, HTS; inhibition, % at 8 µM; hit rate 0.61% among 60,000; in the data active = inhibition above about 17%;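 also: 0% = DMSO and 100% = reference inhibitor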
D1 allo mod – D1 dopamine receptor (human) allosteric modulation; B-score at 10 µM; HEK293 D1, CRE-luciferase, dopamine EC30 potentiation; actives deviate in either direction; AID 641; P21728; hit rate 5.9% among 58,000;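 active = luminescence count or its row- and column-corrected plate score outside the 99.7% band of the plate's sample wells, on either side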
D1 mod confirm – D1 receptor (human) allosteric modulation, confirmed | shares compounds with D1 allo mod | HEK293 D1 CRE-luciferase, dopamine EC30 potentiation; stronger effect = higher value | luminescence at 10 µM | hit rate 88% among 2,200;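 active = luminescence in either of two replicates above the same-plate mean plus 3 SD of the low-dose dopamine control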
D1 no dopamine – activates D1 CRE-luciferase signal without dopamine present; shares compounds with D1 allo mod; HEK293 D1 CRE-luciferase, luminescence, no dopamine; stronger effect = higher value; luminescence at 10 µM; hit rate 0.8% among 1,900; AID 646; in the data active = luminescence above about 3900
Isoprot counter – isoproterenol response counter-screen activity for D1 modulators. shares compounds with D1 allo mod. HEK293 D1 CRE-luciferase, isoproterenol EC30 counter-screen. calls only at 10 µM. hit rate 63% among 2,200. AID 647;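 active = luminescence in either replicate above plate mean of wells with a partly effective reference agonist dose plus 3 SD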;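 also: isoproterenol raises cAMP through native beta-adrenoceptor Gs so signal bypasses D1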
Active calls of the source: *; i = inactive; / = no result given; + = active, no number. This excerpt belongs to a sample that is enriched for hits.

SMILES	PKA kinase inh	ROCK2 inh	hDAT+cocaine	JNK3 blocker	D1 allo mod	D1 mod confirm	D1 no dopamine	Isoprot counter
Cc1ccc(-c2cc(C(=O)N3N=C(C(F)F)CC3(O)C(F)F)c3ccccc3n2)cc1C (configuration not stated)	/	/	1.4	/	/	/	/	/
CCNc1nc(C)c2cc(Br)c(=O)n(CC)c2n1	4.4	4.4	-0.693	12.2	14.8*	24012*	1832	+
CCCc1nc2ccccc2c2nc(N)nn12	4.4	2.3	-0.122	-2.3	27.3*	19312*	1684	+
COc1cc(=O)n(C)c2c(OCC3OC(C)(C)OC3(C)C)cccc12 (configuration not stated)	/	/	1.79	/	/	/	/	/
COc1ccc(-c2noc(CSc3nnc(CCc4ccccc4)n3-c3ccccc3)n2)cc1OC	3.9	0.7	2.4	0.1	7.23*	10480*	1584	+
Cc1c2c(nc3c(C(=O)NC4CCCC4)cnn13)CCCC2	9.0	/	0.373	/	4.97*	11564*	1764	+
CCC(C)n1cnc2c(c1=O)c1nc3ccccc3nc1n2-c1ccc2c(c1)OCCO2 (configuration not stated)	5.9	1.6	/	0.7	0.00976	/	/	/
COC(=O)c1ccc(CS(=O)(=O)c2ccccc2C)o1	-1.6	2.6	-0.273	-6.4	4.6*	6940	1632	i
N#C/C(=C(/O)c1ccco1)c1nc2ccccc2s1	/	/	-0.896	/	/	/	/	/
CCOC(=O)c1c(N)c(C#N)cn1-c1ccccc1	6.3	4.9	0.624	3.6	20.1*	19404*	1788	+
Cc1cc(C)cc(SCc2noc(C(=O)NCCN(C)C)c2C(=O)NCCN(C)C)c1	/	/	0.31	/	/	/	/	/
CCOc1ccc(C2=Nn3c(nnc3-c3ccccc3OC)SC2)cc1	4.8	5.0	0.247	4.4	28.2*	21740*	/	+
COC(=O)CSc1nc(C)cc(Oc2ccccc2)n1	-8.0	1.4	0.431	3.1	12.3*	13148*	/	+
CCc1ccc(C(=O)NCC2COc3ccccc3O2)o1 (configuration not stated)	5.3	1.9	1.19	-2.8	3.65*	7128	1732	i
O=C(CSc1ccc2nnc(-c3ccncc3)n2n1)Nc1ccccc1F	5.6	-4.9	1.75	1.4	0.119	/	/	/
CCCCn1c2nc3ccccc3nc2c2c(=O)n(C(C)CC)cnc21 (configuration not stated)	0.3	3.4	0.757	-1.6	10.5*	11776*	1928	i
c1ccc(CNc2nc3ccccc3n3cnnc23)nc1	3.8	3.1	-1.21	-1.0	9.23*	13992*	/	+
CCOc1nc(C)ccc1-c1noc(-c2ccco2)n1	-1.3	0.8	-0.51	-0.5	7.25*	16212*	1800	+
CCOC(=O)C1CCCCN1Cc1cc(Cl)ccc1O (configuration not stated)	/	/	-0.0242	/	4*	8896*	/	+
CSc1nnc(-c2ccco2)c(-c2ccco2)n1	4.9	2.1	-2.26	0.5	4.15*	10584*	/	+
COc1ccc(N(CC(=O)NC2CCCC2)C(=O)Cn2nnc(-c3ccc(C)cc3)n2)cc1OC	-5.7	-1.7	0.255	-3.7	/	/	/	/
Cc1cccc(C(=O)OCc2cc3ccccc3[nH]c2=O)c1	-0.7	0.8	-0.577	13.3	0.505	/	/	/
CCc1ccc2c(c1)cc(CN(C(=S)Nc1ccc(Cl)cc1)C1CC1)c1nnnn12	/	/	1.24	/	/	/	/	/
Cc1cc(C)n(-c2nc3ccccc3nc2Nc2ccc(CC(=O)O)cc2)n1	4.2	2.0	0.493	-10.6	21.4*	7376*	1728	i
CCC1CCCCN1C(=O)CSc1nnc(-c2c[nH]c3ccccc23)o1 (configuration not stated)	6.4	3.1	2.2	6.1	-0.665	/	/	/
CCCc1cc(Nc2cccc(OC)c2)n2ncnc2n1	7.8	0.6	-0.481	8.0	5.19*	10608*	/	+
